Numbering of substitutions follows the chain as printed; changes in the protein carry UniProt numbers. Whole data set: some 16,000 sequences, median “ka relative to ugcaugu” near 0.0091, cut for the highest 2% near 0.032. The full list was thinned out, with the highest values kept by preference.
T1: RBFOX1 RRM (Homo sapiens, UniProt Q9NWB1 109-208)
T1 sequence: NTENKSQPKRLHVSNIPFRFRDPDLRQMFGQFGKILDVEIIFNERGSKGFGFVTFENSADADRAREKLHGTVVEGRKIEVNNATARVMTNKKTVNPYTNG

B1: UCAAUCC (DNA:RNA)
RNA: GGGAGACCGGAAUUCAGAUUGUCCUCAAUCCUUAAAUCCCGUCGUAGCCACCA
DNA 1: CAATCTGAATTCCGGTCTCCC
DNA 2: TGGTGGCTACGACGGGATT
B2: UAUUGCC (DNA:RNA)
RNA: B1 RNA with C26A, A27U, A28U, U29G
DNA 1: CAATCTGAATTCCGGTCTCCC
DNA 2: TGGTGGCTACGACGGGATT
B3: UGUUAGC (DNA:RNA)
RNA: B1 RNA with C26G, A27U, A28U, U29A, C30G
DNA 1: CAATCTGAATTCCGGTCTCCC
DNA 2: TGGTGGCTACGACGGGATT
B4: GACUGAA (DNA:RNA)
RNA: GGGAGACCGGAAUUCAGAUUGUCCGACUGAAUUAAAUCCCGUCGUAGCCACCA
DNA 1: CAATCTGAATTCCGGTCTCCC
DNA 2: TGGTGGCTACGACGGGATT
B5: UUCAGCC (DNA:RNA)
RNA: B1 RNA with C26U, A27C, U29G
DNA 1: CAATCTGAATTCCGGTCTCCC
DNA 2: TGGTGGCTACGACGGGATT
B6: ACCUUCG (DNA:RNA)
RNA: B1 RNA with U25A, A27C, A28U, C31G
DNA 1: CAATCTGAATTCCGGTCTCCC
DNA 2: TGGTGGCTACGACGGGATT
B7: ACCUAAG (DNA:RNA)
RNA: B4 RNA with G25A, A26C, G29A, A31G
DNA 1: CAATCTGAATTCCGGTCTCCC
DNA 2: TGGTGGCTACGACGGGATT
B8: UUACAAU (DNA:RNA)
RNA: B1 RNA with C26U, A28C, U29A, C30A, C31U
DNA 1: CAATCTGAATTCCGGTCTCCC
DNA 2: TGGTGGCTACGACGGGATT
B9: GAUUGAC (DNA:RNA)
RNA: B4 RNA with C27U, A31C
DNA 1: CAATCTGAATTCCGGTCTCCC
DNA 2: TGGTGGCTACGACGGGATT
B10: UAGUCCU (DNA:RNA)
RNA: B4 RNA with G25U, C27G, G29C, A30C, A31U
DNA 1: CAATCTGAATTCCGGTCTCCC
DNA 2: TGGTGGCTACGACGGGATT
B11: GUACGUA (DNA:RNA)
RNA: B4 RNA with A26U, C27A, U28C, A30U
DNA 1: CAATCTGAATTCCGGTCTCCC
DNA 2: TGGTGGCTACGACGGGATT
B12: CUUUCCU (DNA:RNA)
RNA: B4 RNA with G25C, A26U, C27U, G29C, A30C, A31U
DNA 1: CAATCTGAATTCCGGTCTCCC
DNA 2: TGGTGGCTACGACGGGATT
B13: UGCUCGA (DNA:RNA)
RNA: B4 RNA with G25U, A26G, G29C, A30G
DNA 1: CAATCTGAATTCCGGTCTCCC
DNA 2: TGGTGGCTACGACGGGATT
B14: GUCUCGA (DNA:RNA)
RNA: B4 RNA with A26U, G29C, A30G
DNA 1: CAATCTGAATTCCGGTCTCCC
DNA 2: TGGTGGCTACGACGGGATT
B15: UGCUCGG (DNA:RNA)
RNA: B4 RNA with G25U, A26G, G29C, A30G, A31G
DNA 1: CAATCTGAATTCCGGTCTCCC
DNA 2: TGGTGGCTACGACGGGATT
B16: CGGCUCG (DNA:RNA)
RNA: B1 RNA with U25C, C26G, A27G, A28C, C31G
DNA 1: CAATCTGAATTCCGGTCTCCC
DNA 2: TGGTGGCTACGACGGGATT
B17: CGCUCGG (DNA:RNA)
RNA: B4 RNA with G25C, A26G, G29C, A30G, A31G
DNA 1: CAATCTGAATTCCGGTCTCCC
DNA 2: TGGTGGCTACGACGGGATT
B18: UCCUCGA (DNA:RNA)
RNA: B4 RNA with G25U, A26C, G29C, A30G
DNA 1: CAATCTGAATTCCGGTCTCCC
DNA 2: TGGTGGCTACGACGGGATT
B19: GGCUCGA (DNA:RNA)
RNA: B4 RNA with A26G, G29C, A30G
DNA 1: CAATCTGAATTCCGGTCTCCC
DNA 2: TGGTGGCTACGACGGGATT
B20: UCGUCGA (DNA:RNA)
RNA: B4 RNA with G25U, A26C, C27G, G29C, A30G
DNA 1: CAATCTGAATTCCGGTCTCCC
DNA 2: TGGTGGCTACGACGGGATT
B21: UCGUCGG (DNA:RNA)
RNA: B1 RNA with A27G, A28U, U29C, C30G, C31G
DNA 1: CAATCTGAATTCCGGTCTCCC
DNA 2: TGGTGGCTACGACGGGATT

Molecular target: T1, RBFOX1 RRM
Test: EMSA; HiTS-Eq, 1 nM pool, 10 min; buffer printed only for the single-RNA assays: 10 mM Tris pH 7.5, 150 mM NaCl, 3.4 mM EDTA, 0.001% NP-40, 30 C
Settings: tags: His6 N-terminal (pET28a); label: 5' 32P
How it was run: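 These values rest on relative association constants, computed from read-count changes of each RNA species versus the control reaction and normalised to the cognate motif. Reads came from free RNA recovered by 8% native PAGE after purified RbFox RRM (wild type or mutant) at increasing concentrations was equilibrated for 10 min in 50 µL with 1 nM of a 5′-radiolabelled pool with 7 randomized nucleotides and DNA-annealed flanks.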

| Binder | binding signal |
| --- | --- |
| B1 | 0.00161 KA relative to UGCAUGU |
| B2 | 0.012 KA relative to UGCAUGU |
| B3 | 0.0176 KA relative to UGCAUGU |
| B4 | 0.0274 KA relative to UGCAUGU |
| B5 | 0.0103 KA relative to UGCAUGU |
| B6 | 0.00839 KA relative to UGCAUGU |
| B7 | 0.00359 KA relative to UGCAUGU |
| B8 | 0.00107 KA relative to UGCAUGU |
| B9 | 0.0228 KA relative to UGCAUGU |
| B10 | 0.00776 KA relative to UGCAUGU |
| B11 | 0.0085 KA relative to UGCAUGU |
| B12 | 0.0054 KA relative to UGCAUGU |
| B13 | 0.0363 KA relative to UGCAUGU |
| B14 | 0.0166 KA relative to UGCAUGU |
| B15 | 0.0361 KA relative to UGCAUGU |
| B16 | 0.0112 KA relative to UGCAUGU |
| B17 | 0.0166 KA relative to UGCAUGU |
| B18 | 0.00976 KA relative to UGCAUGU |
| B19 | 0.033 KA relative to UGCAUGU |
| B20 | 0.014 KA relative to UGCAUGU |
| B21 | 0.0171 KA relative to UGCAUGU |

— paper PMC9911399, “Two distinct binding modes provide the RNA-binding protein RbFox with extraordinary sequence specificity”
